Laboratory results as given in PubChem BioAssay.
Activity calls are given as the source filed them.

Experiments:
[1] = small molecules captured by biotinylated probe aFSTL3 – biochemical, small-molecule microarray, fluorescence 635/667, stem cell growth factor project, primary screen (AID 1064); conditions: higher = more signal;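 further: measures binding of the biotinylated anti-FSTL3 antibody to printed compounds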
[2] = binders from COS7 lysate, DM2A8 probe, primary screen, torsin A project, cell lysate, small-molecule microarray, fluorescence 635/667 (AID 1065); conditions: higher = more signal, COS7 lysate expressing mutant human TOR1A
[3] = small molecules captured by biotinylated probe aFGF2 – biochemical, small-molecule microarray, fluorescence 635/667, stem cell growth factor project, primary screen (AID 1067); conditions: higher = more signal;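 further: measures binding of biotinylated aFGF2 protein to printed compounds on slides; z-score merges feature fluorescence and signal-to-noise across triplicate slides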
[4] = small molecules captured by biotinylated probe aFGF10 – biochemical, small-molecule microarray, fluorescence 635/667, stem cell growth factor project, primary screen (AID 1071); conditions: higher = more signal;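 further: score merges 667 nm spot intensity and signal to noise from triplicate slides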
[5] = target: Neurogenic locus notch homolog protein 2 (Homo sapiens) (UniProt Q04721); test: small molecules binding Notch2 protein – biochemical, small-molecule microarray, 635 nm fluorescence, stem cell growth factors, primary screen (AID 1073); conditions: higher = more signal
[6] = target: Pro-neuregulin-1, membrane-bound isoform (Homo sapiens) (UniProt Q02297); test: small molecules binding neuregulin-1 protein – biochemical, small-molecule microarray, fluorescence 635/667, psychiatric disease protein project, primary screen (AID 1075); conditions: NRG1 binding, 635 nm fluorescence, higher = more signal;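 further: score combines 667 nm spot fluorescence with signal to noise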
[7] = system: Neuregulin-1 EGF-like domain; test: small molecules binding NRG1 EGF domain – biochemical, small-molecule microarray, 635 nm fluorescence, primary screen (AID 1081); conditions: higher = more signal;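 further: binding of the protein to compounds printed on small-molecule microarray slides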
[8] = FRG1 expression reporter modulators in myotubes – cell-based, C2C12 myotubes, firefly/Renilla luciferase, luminescence, FRG1 inhibition for FSHD, primary screen (AID 1084); conditions: FRG1 promoter luciferase, higher = more signal, called active from +8 up or from −8 down
[9] = small molecules captured by biotinylated probe aFST – biochemical, small-molecule microarray, fluorescence 635/667, stem cell growth factor project, primary screen (AID 1086); conditions: higher = more signal;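 further: score merges 667 nm fluorescence with signal-to-noise of each printed compound spot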
[10] = binders of probe aHhip on microarray, primary screen, stem cell growth factor project, biochemical, small-molecule microarray, fluorescence 635/667 (AID 1087); conditions: higher = more signal;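 further: score merges spot fluorescence at 667nm with spot signal to noise ratio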
[11] = system: PRMT1 (protein arginine N-methyltransferase 1); test: small molecules binding arginine methyltransferase PRMT1 – biochemical, small-molecule microarray, 635 nm fluorescence, primary screen (AID 1088); conditions: higher = more signal;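 further: binding of Prmt1 protein to compounds spotted on small-molecule microarray slides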
[12] = growth effects on S. cerevisiae YJM789 – YJM789 clinical isolate, OD600, 24 h, basal, primary screen (AID 1089); conditions: higher = more signal, called active from +8 up or from −8 down;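 further: growth of clinical yeast isolate S. cerevisiae YJM 789 seeded 1000 cells per well; test concentration not given here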
[13] = S. pombe growth modifiers, basal conditions – strain 972, OD600, 24 h, no modulator, primary screen (AID 1090);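 further: basal condition with compound alone and no growth modifier present; test concentration not given here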; conditions: S. pombe 972 growth, higher = more signal, called active from +8 up or from −8 down
[14] = budding yeast growth modifiers under rapamycin – strain BY4716, OD600, 96 h, primary screen (AID 1091); further: test concentration not given here; conditions: S. cerevisiae BY4716 + rapamycin, higher = more signal, called active from +8 up or from −8 down
[15] = target: Torsin-1A-interacting protein 2 (Homo sapiens) (UniProt Q8NFQ8); test: small molecules binding lysate-expressed LULL1 – cell lysate, human LULL1 lysate, 635/667 nm fluorescence, primary screen (AID 1092); conditions: small-molecule microarray, hLULL1 lysate binding, 635 nm fluorescence; higher = more signal;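 further: probe is lysate of COS7 cells overexpressing human LULL1; score merges per-feature 667 nm fluorescence with signal-to-noise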
[16] = optical density change of DRC41 E. coli – strain DRC41, OD650, 24 h, E. coli filamentation project, primary screen (AID 1093);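 further: MC1000 strain lacking acrAB efflux and sulA so SOS filamentation is blocked; test concentration not given here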; conditions: E. coli DRC41 growth, higher = more signal, called active from +8 up or from −8 down
[17] = probe aLefty2 binding to arrayed compounds – biochemical, biotinylated probe, 635/667 nm fluorescence, primary screen (AID 1094); conditions: small-molecule microarray, higher = more signal;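 further: score merges spot fluorescence near 667 nm with spot signal-to-noise ratio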
[18] = system: Noggin (protein binding on small-molecule microarray); test: small molecules binding Noggin protein – biochemical, 635/667 nm fluorescence, primary screen (AID 1095); conditions: 635 nm fluorescence, higher = more signal;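 further: score merges 667 nm feature fluorescence with signal to noise over triplicate slides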
[19] = target: Neurogenic locus notch homolog protein 3 (Homo sapiens) (UniProt Q9UM47); test: small molecules binding NOTCH3 protein – biochemical, 635/667 nm fluorescence, primary screen (AID 1096); conditions: small-molecule microarray, 635 nm fluorescence, higher = more signal
[20] = probe aEGFR binding to arrayed compounds – biochemical, biotinylated probe, 635/667 nm fluorescence, primary screen (AID 1097); conditions: small-molecule microarray, higher = more signal;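 further: probe is a biotinylated anti-EGFR antibody binding compounds printed on slides; score combines fluorescence near 667 nm and signal to noise of each spot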

Chain of Neurogenic locus notch homolog protein 2 (Homo sapiens) (Q04721 whole entry, looked up, canonical isoform): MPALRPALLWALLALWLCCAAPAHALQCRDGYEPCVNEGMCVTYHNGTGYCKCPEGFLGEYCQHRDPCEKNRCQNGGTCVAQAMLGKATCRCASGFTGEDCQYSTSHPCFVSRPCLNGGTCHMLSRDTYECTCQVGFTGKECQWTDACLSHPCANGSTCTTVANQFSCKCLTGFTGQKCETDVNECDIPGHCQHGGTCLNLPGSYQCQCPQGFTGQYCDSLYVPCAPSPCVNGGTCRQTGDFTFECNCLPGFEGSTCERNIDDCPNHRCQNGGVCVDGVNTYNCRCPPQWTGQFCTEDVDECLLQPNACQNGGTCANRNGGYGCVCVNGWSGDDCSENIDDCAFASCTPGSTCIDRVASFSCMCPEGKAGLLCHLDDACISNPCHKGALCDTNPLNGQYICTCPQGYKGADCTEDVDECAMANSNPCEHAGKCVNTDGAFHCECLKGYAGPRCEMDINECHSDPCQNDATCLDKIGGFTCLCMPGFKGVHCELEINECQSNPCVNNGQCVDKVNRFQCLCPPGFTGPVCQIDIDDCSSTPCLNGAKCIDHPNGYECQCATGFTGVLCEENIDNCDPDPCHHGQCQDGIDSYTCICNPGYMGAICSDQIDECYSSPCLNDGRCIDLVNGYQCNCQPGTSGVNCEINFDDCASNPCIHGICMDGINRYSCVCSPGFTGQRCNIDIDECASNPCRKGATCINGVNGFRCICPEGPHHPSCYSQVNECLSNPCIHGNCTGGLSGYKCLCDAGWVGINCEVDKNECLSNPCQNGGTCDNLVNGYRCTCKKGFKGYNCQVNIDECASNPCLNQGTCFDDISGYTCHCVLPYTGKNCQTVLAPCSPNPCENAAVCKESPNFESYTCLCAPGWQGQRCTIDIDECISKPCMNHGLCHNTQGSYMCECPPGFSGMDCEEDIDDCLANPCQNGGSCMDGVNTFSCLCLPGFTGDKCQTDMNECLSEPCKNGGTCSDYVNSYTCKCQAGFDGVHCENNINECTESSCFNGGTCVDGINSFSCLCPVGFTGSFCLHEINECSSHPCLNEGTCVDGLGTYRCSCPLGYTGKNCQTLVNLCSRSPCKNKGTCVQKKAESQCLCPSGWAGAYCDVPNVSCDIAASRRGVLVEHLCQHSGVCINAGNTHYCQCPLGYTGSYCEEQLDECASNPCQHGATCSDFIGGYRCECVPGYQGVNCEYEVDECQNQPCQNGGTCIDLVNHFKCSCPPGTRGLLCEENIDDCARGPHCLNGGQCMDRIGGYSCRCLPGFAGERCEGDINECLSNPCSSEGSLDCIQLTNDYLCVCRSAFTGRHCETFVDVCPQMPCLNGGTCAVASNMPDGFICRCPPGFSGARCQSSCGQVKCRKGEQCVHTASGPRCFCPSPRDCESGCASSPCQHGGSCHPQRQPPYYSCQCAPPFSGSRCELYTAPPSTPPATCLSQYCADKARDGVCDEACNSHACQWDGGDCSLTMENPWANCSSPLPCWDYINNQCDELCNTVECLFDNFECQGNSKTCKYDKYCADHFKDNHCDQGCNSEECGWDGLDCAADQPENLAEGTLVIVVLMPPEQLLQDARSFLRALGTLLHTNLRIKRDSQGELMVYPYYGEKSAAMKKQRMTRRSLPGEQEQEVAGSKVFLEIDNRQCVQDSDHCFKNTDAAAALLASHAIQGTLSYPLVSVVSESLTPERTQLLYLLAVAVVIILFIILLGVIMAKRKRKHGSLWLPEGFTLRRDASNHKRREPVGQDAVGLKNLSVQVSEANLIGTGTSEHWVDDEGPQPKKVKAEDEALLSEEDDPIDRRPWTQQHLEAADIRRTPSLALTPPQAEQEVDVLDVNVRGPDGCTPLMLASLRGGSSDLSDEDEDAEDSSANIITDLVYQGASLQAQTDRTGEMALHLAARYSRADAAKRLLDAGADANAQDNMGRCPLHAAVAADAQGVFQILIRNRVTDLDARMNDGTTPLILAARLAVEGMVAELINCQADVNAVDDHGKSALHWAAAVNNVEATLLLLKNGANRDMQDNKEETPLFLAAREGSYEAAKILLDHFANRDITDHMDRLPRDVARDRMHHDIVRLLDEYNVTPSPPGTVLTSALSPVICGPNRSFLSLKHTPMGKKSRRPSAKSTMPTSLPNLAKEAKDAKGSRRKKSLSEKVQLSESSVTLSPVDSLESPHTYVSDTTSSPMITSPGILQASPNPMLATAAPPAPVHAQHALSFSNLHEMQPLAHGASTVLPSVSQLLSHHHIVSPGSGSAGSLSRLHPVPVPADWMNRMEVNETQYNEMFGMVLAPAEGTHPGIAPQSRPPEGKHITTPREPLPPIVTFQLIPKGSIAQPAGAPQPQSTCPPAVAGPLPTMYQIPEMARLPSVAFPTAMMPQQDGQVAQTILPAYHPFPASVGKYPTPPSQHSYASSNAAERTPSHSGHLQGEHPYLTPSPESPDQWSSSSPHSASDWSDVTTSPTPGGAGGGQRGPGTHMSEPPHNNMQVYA
Chain of Torsin-1A-interacting protein 2 (Homo sapiens) (Q8NFQ8 whole entry, looked up): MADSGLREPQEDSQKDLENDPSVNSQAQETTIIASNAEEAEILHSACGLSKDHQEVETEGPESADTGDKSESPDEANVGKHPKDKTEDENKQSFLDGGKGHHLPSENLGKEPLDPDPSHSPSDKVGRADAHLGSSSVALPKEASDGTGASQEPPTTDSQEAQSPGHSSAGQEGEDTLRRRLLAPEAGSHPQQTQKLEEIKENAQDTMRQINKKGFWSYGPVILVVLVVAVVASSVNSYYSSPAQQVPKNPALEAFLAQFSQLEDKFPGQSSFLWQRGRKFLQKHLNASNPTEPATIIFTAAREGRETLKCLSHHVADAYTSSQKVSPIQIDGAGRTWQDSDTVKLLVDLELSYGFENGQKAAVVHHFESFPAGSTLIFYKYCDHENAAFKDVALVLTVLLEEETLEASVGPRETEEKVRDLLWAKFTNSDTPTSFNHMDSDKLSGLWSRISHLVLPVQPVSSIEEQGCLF
Chain of Pro-neuregulin-1, membrane-bound isoform (Homo sapiens) (Q02297 whole entry, looked up, the tested form may be a part, canonical isoform): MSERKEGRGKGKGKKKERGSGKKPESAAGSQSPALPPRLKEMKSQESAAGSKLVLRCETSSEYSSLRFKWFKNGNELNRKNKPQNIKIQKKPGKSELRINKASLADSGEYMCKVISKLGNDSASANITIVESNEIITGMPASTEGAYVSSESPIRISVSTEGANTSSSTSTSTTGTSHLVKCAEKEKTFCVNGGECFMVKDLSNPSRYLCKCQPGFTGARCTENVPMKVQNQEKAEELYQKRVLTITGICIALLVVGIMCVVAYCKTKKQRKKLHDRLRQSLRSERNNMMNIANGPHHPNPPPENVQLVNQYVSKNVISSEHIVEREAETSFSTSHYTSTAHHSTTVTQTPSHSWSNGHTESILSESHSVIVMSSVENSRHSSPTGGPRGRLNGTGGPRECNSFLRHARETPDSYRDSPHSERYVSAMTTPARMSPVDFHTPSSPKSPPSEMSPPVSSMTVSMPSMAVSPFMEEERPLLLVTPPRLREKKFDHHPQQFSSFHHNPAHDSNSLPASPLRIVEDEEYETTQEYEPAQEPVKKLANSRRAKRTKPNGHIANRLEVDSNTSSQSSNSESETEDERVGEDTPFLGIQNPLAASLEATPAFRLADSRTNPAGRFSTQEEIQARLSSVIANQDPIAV

SMILES | composite z-score [1] | composite z-score [2] | composite z-score [3] | composite z-score [4] | composite z-score [5] | composite z-score [6] | composite z-score [7] | z-score [8] | composite z-score [9] | composite z-score [10] | composite z-score [11] | z-score [12] | z-score [13] | z-score [14] | composite z-score [15] | z-score [16] | composite z-score [17] | composite z-score [18] | composite z-score [19] | composite z-score [20]
CC(=O)NCCCC[C@@H]1NC(=O)[C@@H]2C[C@H](C(=O)NCCCC[N+](C)(C)C)[C@H](c3cccc(OCCO)c3)N2C1=O | -0.239 | 1.05 | -0.126 | -0.194 | -0.525 | 0.82 | 1.13 | 0.573 (inactive) | -0.204 | -0.0645 | -0.598 | 0.408 (inactive) | 0.338 (inactive) | -0.465 (inactive) | -0.0272 | -0.427 (inactive) | 0.127 | 1.94 | 0.801 | -0.162
CC(C)N1C(=O)c2ccccc2[C@](C)(C(=O)O)[C@@H]1c1ccc(CO)cc1 | 0.513 | -0.671 | -0.0255 | -0.0804 | -0.663 | 0.752 | -0.0487 | 0.726 (inactive) | 0.112 | -0.0708 | -0.0681 | -0.0219 (inactive) | -0.751 (inactive) | -1.16 (inactive) | 1.32 | -0.156 (inactive) | -0.0395 | -0.615 | -0.356 | -0.256
CO[C@H]1O[C@H](CO)[C@@H](OC(=O)Nc2cccc(F)c2)[C@H](OC(=O)Nc2ccc3c(c2)OCO3)[C@H]1OC(=O)Nc1ccc2c(c1)OCO2 | -0.382 | 0.755 | 0.0094 | 0.358 | 0.893 | 0.958 | 1.17 | 6.24 (inactive) | -0.253 | -0.201 | 1.55 | 1.38 (inactive) | 1.29 (inactive) | 1.6 (inactive) | 3.25 | 1.76 (inactive) | -0.0025 | 1.07 | 0.649 | -0.142
COc1cc(C(O)C2C=CC3C(=O)NC(=O)C3N2Nc2ccc(Cl)cc2Cl)cc(OC)c1OC (stereo not given) | 0.223 | -1.1 | 0.0461 | 0.476 | 1.63 | 1.72 | 1.21 | 1.15 (inactive) | 1.7 | 0.203 | 1.18 | -12.3 (active) | -1.57 (inactive) | 0.27 (inactive) | 3.27 | -0.66 (inactive) | 0.162 | 0.049 | 1.09 | 0.114
COC(=O)c1ccc(OC)c(/C=C\CC(CCc2ccccc2)OC(C)=O)c1 (stereo not given) | -0.28 | -0.115 | -0.118 | -0.672 | -0.394 | -0.289 | -0.288 | -2.76 (inactive) | -0.458 | 0.101 | -0.0961 | -0.714 (inactive) | -0.645 (inactive) | -0.21 (inactive) | 0.324 | -0.031 (inactive) | -0.154 | -0.358 | -0.255 | -0.0899
CCN(CC)c1ccc(N2CC=CC34O[C@@H]5/C=C\CCCOC(=O)C5[C@H]3C(=O)N(CCCCCO)[C@@H]4C2=O)cc1 (stereo not given in full) | 0.0158 | -1.53 | -0.205 | -1.03 | -1.2 | 1.04 | 0.516 | 0.609 (inactive) | -0.663 | -0.0994 | -0.752 | -0.177 (inactive) | -0.691 (inactive) | -0.624 (inactive) | 0.45 | -0.838 (inactive) | -0.231 | -0.873 | -0.404 | -0.216
O=C1C2C=CC(C(O)c3ccccn3)N(Nc3ccccc3)C2C(=O)N1c1ccccc1 (stereo not given) | -0.205 | -1.39 | -0.105 | 0.356 | 0.177 | 1.65 | 1.03 | 1.29 (inactive) | 0.338 | -0.0003 | 0.207 | 0.756 (inactive) | 1.41 (inactive) | 0.391 (inactive) | 2.24 | -0.917 (inactive) | -0.0991 | -0.292 | -0.254 | -0.108
COC(=O)[C@]1(Cc2ccccc2CN=[N+]=[N-])N=C(c2ccc(OCCCO)cc2)O[C@@H]1c1ccccc1 | 0.774 | -0.556 | -0.137 | -1.27 | -1.24 | 0.4 | -0.45 | -2.44 (inactive) | -0.0581 | -0.174 | -0.985 | 0.697 (inactive) | -1.55 (inactive) | 35.3 (active) | 0.475 | 0.437 (inactive) | 0.17 | -0.586 | -0.601 | -0.257
COc1ccc(C(=O)Nc2ccc3c(c2)[C@]2(O[C@@H](CCO)[C@H]([Si](C)(C)c4ccc(OC)cc4)[C@H]2C)C(=O)N3Cc2ccccc2)cc1 | 0.0295 | 0.203 | -0.155 | -0.0615 | 0.0879 | 0.725 | 0.913 | -3.63 (inactive) | -0.0897 | -0.0237 | 1.3 | 0.122 (inactive) | -3.28 (inactive) | 3.8 (inactive) | 0.468 | 1.11 (inactive) | -0.175 | 0.78 | 0.163 | -0.107
COC(=O)[C@]1(Cc2ccccc2N=[N+]=[N-])N=C(c2ccc(OCCCO)cc2)O[C@@H]1c1ccccc1 | 1.3 | 0.517 | 0.0132 | -0.152 | -0.0515 | 0.358 | 0.929 | -0.237 (inactive) | 0.182 | 0.0291 | 0.867 | 0.537 (inactive) | -1.28 (inactive) | 21.8 (active) | 2.21 | 1.06 (inactive) | 0.23 | -0.4 | -0.361 | -0.136
